Our source for the Potency values is PubChem BioAssay (NCATS).

The source made the active and inactive calls. A call without a number means that no potency is given here. Calls follow the shape of the dose curve; as a rule, active = well fitted inhibition curve with a large enough effect; inconclusive = small, poorly fitted or top-dose-only effect; inactive = flat fitted curve, though single readings scatter.

This experiment relates to Nanoluciferase (engineered Oplophorus gracilirostris luciferase). As to the kind of experiment: Primary Nanoluciferase (NLuc) qHTS assay for identification of artifact compounds. (AID 1845222).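 Also: NLuc secreted into diluted conditioned medium of S16 cells.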 The following applies: NLuc-conditioned medium, Nano-Glo luminescence, 5 min; series mostly up to 54.1 µM. The method in brief: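 qHTS format, against NLuc in S16 cell-conditioned medium. Nano-Glo substrate 1:100 was added after 15 min at room temperature. Luminescence was taken after a further 5 min.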
Turning to `O=C1NC(Cc2c[nH]c3ccccc23)C(=O)NC1Cc1cnc[nH]1` (configuration not stated), the Potency result is “inactive”.
The same measure for `COc1ccc(Cl)c(Nc2nc3ccccc3nc2NS(=O)(=O)c2cccc(NC(=O)C(C)(C)N)c2)c1`: “inactive”; for `CC(=O)O[C@@H]1C[C@H](O)[C@@]23CO[C@H](O)[C@]1(C)C2C[C@@H](O)[C@]1(C)C3C(=O)[C@H](OC(C)=O)[C@@]2(C)[C@H](c3ccoc3)C[C@H]3O[C@]321` (some centres not stated): “inactive”; for `COc1ccc(-c2ccc(-c3cn(C(=O)N4CCCCC4c4ccccc4)nn3)cc2)cc1` (configuration not stated): “inactive”.
For the compound `CC1=C(C(=O)O)/C(=C/CO[C@@H]2O[C@H](COC(=O)/C=C/c3ccc(O)cc3)[C@@H](O)[C@H](O)[C@H]2O)C(O)C1` (some centres not stated), the Potency entry was “inactive”.
In the case of `O=C(Nc1ccn[nH]1)c1c(F)cccc1F` it was “inactive”; in that of `CCOc1cc(C)c(Cl)cc1S(=O)(=O)n1cnc2ccccc21`, “inactive”; in that of `C[C@@H]1C(=O)O[C@H]2C[C@]34[C@H]5C[C@@H](C(C)(C)C)[C@]36[C@@H](OC(=O)[C@H]6O)O[C@]4(C(=O)O5)[C@]21O`, “inactive”.
In the case of `COc1ccc([C@H]2CNC(=O)C2)cc1OC1CCCC1` it was “inactive”.
The same measure for `CC(C)[C@@H]1C(=O)N(S(C)(=O)=O)[C@@H]2CCN(C(=O)/C=C/CN3CCCCC3)[C@H]21`: “inactive”; for `CC1(C)CC[C@]2(C(=O)O[C@@H]3O[C@H](CO)[C@@H](O)[C@H](O)[C@H]3O)CC[C@]3(C)C(=CCC4[C@@]5(C)C[C@@H](O)[C@H](O)[C@](C)(C=O)C5CC[C@]43C)[C@@H]2[C@@H]1O` (some centres not stated): “inactive”; for `O=C(Nc1c(-c2cccs2)nc2ccccn12)c1ccc(Cl)cc1`: “inactive”.
